# The campaign covered roughly 310,000 compounds. About 1,900 (0.61%) were called active. This is one part of a sample in which actives are shown more often than they occur.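 Rule for the calls: active = plate-corrected calcium response at least 3 library SD above typical, normal starting fluorescence, not activating the receptor alone; inactive = the rest.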
# Target: Mas-related G-protein coupled receptor member X1 (Homo sapiens) (UniProt Q96LB2)
# Assay: positive allosteric modulators of MrgX1, primary screen, HEK293 cells, Fluo-4 calcium flux (AID 588675);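 note: compound read alongside a low EC10 to EC30 dose of BAM8-22 agonist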;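 for B-score: peak minus trough fluorescence over baseline measured at the second addition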
# Conditions: MrgX1-HEK293, Fluo-4 calcium flux, FDSS, at 10 µM; stronger effect = higher value
# Chain of Mas-related G-protein coupled receptor member X1 (Homo sapiens) (Q96LB2 whole entry, looked up): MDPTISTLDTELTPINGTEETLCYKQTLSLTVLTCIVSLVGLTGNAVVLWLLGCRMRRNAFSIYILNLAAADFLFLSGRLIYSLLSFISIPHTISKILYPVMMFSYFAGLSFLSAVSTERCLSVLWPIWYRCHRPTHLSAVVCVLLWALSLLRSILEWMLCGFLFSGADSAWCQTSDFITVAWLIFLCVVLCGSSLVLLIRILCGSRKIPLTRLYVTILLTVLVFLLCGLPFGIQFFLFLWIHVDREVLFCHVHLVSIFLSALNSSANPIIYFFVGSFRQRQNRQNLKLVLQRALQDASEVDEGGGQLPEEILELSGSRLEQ
row,Structure (SMILES),B-score
1,Cc1oc2cc3oc(=O)ccc3cc2c1C,inactive
2,O=C(CNC(=O)OCc1ccccc1)Oc1cc2oc(=O)cc(-c3ccccc3)c2cc1Cl,inactive
3,Cc1ccc(-n2cnc3ncnc(-c4ccccc4)c32)cc1,7.18 (active)
4,OCCn1c(-c2ccccc2)csc1=Nc1ccccc1,14.7 (active)
5,COc1cc(C2/C(=C(\O)c3ccc4c(c3)CC(C)O4)C(=O)C(=O)N2Cc2ccco2)ccc1O (configuration not stated),inactive
6,Cc1csc(=NC(=O)c2ccccc2)n1CCO,inactive
7,CC1CCN(c2ccc(-c3ccc(NC(=O)c4ccco4)cc3)nn2)CC1,inactive
8,COc1ccc(S(=O)(=O)N2CCC(C(=O)N3CCc4ccccc4C3)CC2)cc1OC,inactive
9,Cc1ccccc1NC(=O)c1nn(-c2ccc(F)c(F)c2)ccc1=O,inactive
10,O=C(Nc1cccc(Cl)c1)c1cc(S(=O)(=O)N2CCCCC2)c[nH]1,inactive
11,CC(=O)Nc1cccc(C(=O)OCN2C(=O)c3ccccc3C2=O)c1,inactive
12,CCC(C)c1ccc(O)c(/C=N/O)c1 (configuration not stated),6.88 (active)
13,CCOc1ccccc1NS(=O)(=O)c1c[nH]c(C(=O)OC)c1,inactive
14,Cc1cccc[n+]1CC(=O)c1ccccc1,inactive
15,N#C/C(=C1/CCCN1)c1ccccn1,inactive
16,CCOc1cccc(NC(=O)CC#N)c1,inactive
17,COC(=O)c1ccc(/C=N/NC(=O)C(=O)N2CCCCCC2)cc1,inactive
18,CCOC(=O)c1cnc2ccc(F)cc2c1Nc1ccc2c(c1)OCCO2,inactive
19,O=C(Nc1nnc(-c2ccccc2F)s1)c1ccccc1F,inactive
20,COc1ccc(-c2nc3cc([N+](=O)[O-])ccc3o2)cc1OC,11 (active)
21,Cc1cccc(C(=O)OCC(=O)Nc2ccc(F)cc2)c1,inactive
22,S=C(NCCc1ccccc1)NCC1CCCO1 (configuration not stated),inactive
23,C/C(=N\NC(=O)c1ccoc1C)c1ccccc1O,inactive

row,Structure (SMILES),B-score
1,O=C(/C=C/c1ccc(F)cc1)NC(=S)NNC(=O)c1cccnc1,inactive
2,Nc1ccc(Oc2ccc(Cl)cc2)cc1,6.95 (active)
3,COC(=O)Cn1c(=NC(=O)c2cc(OC)c(OC)c(OC)c2)sc2cc(OC)ccc21,inactive
4,Cc1c(C2=CCN(S(=O)(=O)c3ccc(Cl)cc3)CC2)c2ccccc2n1C,inactive
5,Cc1ccc(N2CC(C(=O)Nc3cc(Cl)ccc3-n3cncn3)CC2=O)cc1 (configuration not stated),inactive
6,Cc1ccc(S(=O)(=O)N2[C@@H](c3ccccc3F)C(C(=O)O)=CC[C@H]2c2ccc(Cl)cc2)cc1,15.6 (active)
7,O=C(CN1C(=O)NC2(CCCCC2)C1=O)NCCC1=CCCCC1,inactive
8,Cc1nc2ccccc2cc1OCc1ccc(F)cc1,11.8 (active)
9,Cc1ccc(/C=C/C(=O)O)cc1S(=O)(=O)N1CCC(Cc2ccccc2)CC1,inactive
10,Cn1c(=O)n(C)c2cc(S(=O)(=O)N3CCCc4ccccc43)ccc21,inactive
11,COc1ccc(/C(C)=N/NC(=O)CCC(=O)Nc2ccc(Cl)cc2Cl)c(OC)c1,inactive
12,Cc1occc1C(=O)Nc1nnc(-c2ccncc2)s1,7.38 (active)
13,Cc1cc2c(cc1C)[n+](C)cn2CC(O)COCC1CC=CCC1 (configuration not stated),inactive
14,COc1cccc(NC(=O)CSc2nnc(Cc3ccc(OC)c(OC)c3)o2)c1,10.7 (active)
15,CCCCNS(=O)(=O)c1ccc(S(=O)(=O)n2cnc3ccccc32)cc1,inactive
16,COc1ccc(CCNc2nc3ccc(C)cc3n3cnnc23)cc1OC,inactive
17,Cc1ccc(NS(=O)(=O)c2ccc(-c3coc(C)n3)cc2)c(C)c1,inactive
18,NC(=O)[C@H]1CC2(CC(c3cccc(NC(=O)[C@H]4CCC(=O)N4)c3)=NO2)CN1C(=O)c1ccccc1C(=O)c1ccccc1 (some centres not stated),inactive
19,Cc1ccc2[nH]c(C(=O)O)c(NC(=O)c3ccccc3[N+](=O)[O-])c2c1,inactive
20,Cc1cc(N2C(=O)c3ccc(C(=O)NCc4ccccc4)cc3C2=O)no1,inactive
21,COc1ccc(N2C(=O)C(Cc3ccccc3)NC2=S)cc1 (configuration not stated),inactive
22,Fc1ccccc1/C=C1\CCCC2=C1Nc1ncnn1C2c1ccccc1F (configuration not stated),7.46 (active)
23,CCOc1ccc(NC(=O)CCS(=O)(=O)c2ccc3c(c2)CCCN3C(=O)CC)cc1,inactive

row,Structure (SMILES),B-score
1,Cc1ccc2c(=O)oc(N(C)C)nc2c1,inactive
2,CC[C@@H](C)[C@@H](C(=O)N1CCN(C(=O)OC(C)(C)C)CC1)n1cc(CCC(=O)O)nn1,inactive
3,Cc1cccc(NC(=O)C(C)SCc2ccccc2)c1 (configuration not stated),inactive
4,CCOc1ccc(NC(=O)C(C)N2C(=O)c3ccccc3C2=O)cc1 (configuration not stated),inactive
5,COc1cccc(OC)c1C(=O)OCC(=O)/C(C#N)=C(\C)N,inactive
6,CC(C)C(=O)NCC(c1cccs1)S(=O)(=O)c1ccc(F)cc1 (configuration not stated),inactive
7,Cc1ccccc1-n1c(C)cc(/C=C2\NC(=O)NC2=O)c1C,inactive
8,CC(=O)N1c2ccc(S(=O)(=O)N(C)CC(=O)N(C)Cc3ccccc3)cc2CC1C (configuration not stated),inactive
9,CC(C)(Oc1ccc(C2CC2(Cl)Cl)cc1)C(=O)O (configuration not stated),inactive
10,COC(=O)c1ccc(/C=N/N2C(C)CCCC2C)cc1 (configuration not stated),6.7 (active)
11,Cc1ccc(S(=O)(=O)N2[C@@H](c3cccc(Cl)c3)C(C(=O)O)=CC[C@H]2c2ccc(Cl)c(Cl)c2)cc1,inactive
12,Cc1ccsc1C1C(C#N)=C(N)OC2=C1C(=O)CC(C)C2 (configuration not stated),inactive
13,C/C(=N\NS(=O)(=O)c1cccc([N+](=O)[O-])c1)c1cc2ccccc2o1,8.87 (active)
14,O=C1C(Cc2ccc(O)cc2)NC(=S)N1Cc1ccccc1 (configuration not stated),9.49 (active)
15,Cc1ccc2c(c1)c1ncn(CCC3=CCCCC3)c(=O)c1n2C,inactive
16,CC(C)CNc1ncnc2c1cnn2Cc1ccc(Cl)cc1,7.42 (active)
17,Cc1nnc(NCCO)c2ccccc12,inactive
18,CN(C)S(=O)(=O)Oc1ccccc1C(=O)Nc1ccccc1Cl,inactive
19,COc1ccc(Cc2nc(-c3ccccn3)no2)cc1OC,8.9 (active)
20,C/C(=N\NC(=S)Nc1ccc(C)cc1)c1cc2ccccc2o1,inactive
21,OCC[C@H]1C[C@H](O)[C@@H](O)[C@]2(CCc3ccccc3O2)O1,inactive

# From PubChem BioAssay AID588675 (Johns Hopkins Ion Channel Center, 2011)
